Test results taken from PubChem BioAssay (NCI).
“And” between values parts separate entries of the source, which are not always exact repeats. Equal entries are not always repeated. About 79,000 compounds went through this panel and 15% of them were active in at least one assay; those are over-represented in the sample as a whole. The source made the active and inactive calls. Rule as the data show it: active = growth inhibition above about 70%; inactive = the rest.

Legend:
[1] = NCI Yeast Anticancer Drug Screen. Data for the rad50 strain (AID 155);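 also: 0% = growth of vehicle-only cultures of the same strain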; conditions: S. cerevisiae rad50 strain growth inhibition, active compounds read high; at 50.0 µM unless noted
Summary of the method: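 Cells are treated with compound, grown, and their growth is then scored against vehicle-only cultures of the same repair-deficient yeast strain.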

[2] = NCI Yeast Anticancer Drug Screen. Data for the mec2-1 strain (AID 157); conditions: S. cerevisiae mec2-1 strain, active compounds read high; at 50.0 µM unless noted
Summary of the method: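 Cells of the genetically defined mec2-1 yeast strain are incubated with test compound. Inhibition of growth is calculated against vehicle-treated controls.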

[3] = NCI Yeast Anticancer Drug Screen. Data for the sgs1 mgt1 strain (AID 161);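 also: 0% = growth of cultures given vehicle only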; conditions: S. cerevisiae sgs1 mgt1 strain, active compounds read high; at 50.0 µM unless noted
Summary of the method: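 Read-out: growth inhibition vs vehicle controls. Cells: mutant yeast strain deficient in DNA damage repair.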

[4] = NCI Yeast Anticancer Drug Screen. Data for the cln2 rad14 strain (AID 165);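 also: 0% = growth equal to vehicle treated cultures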; conditions: S. cerevisiae cln2 rad14 strain, active compounds read high; at 50.0 µM unless noted
Summary of the method: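 The screen exposed genetically defined yeast (cln2 rad14) to test compounds and scored growth inhibition relative to vehicle-treated controls.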

[5] = NCI Yeast Anticancer Drug Screen. Data for the bub3 strain (AID 167); conditions: S. cerevisiae bub3 mutant strain, active compounds read high; at 50.0 µM unless noted
Summary of the method: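 Part of a panel of yeast mutants defective in DNA damage repair or cell cycle regulation. Each strain is grown with compound, and inhibition is calculated relative to solvent-treated cultures.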

[6] = NCI Yeast Anticancer Drug Screen. Data for the mlh1 rad18 strain (AID 175); conditions: S. cerevisiae mlh1 rad18 strain growth inhibition, active compounds read high; at 50.0 µM unless noted
Summary of the method: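 Compound-treated yeast growth, normalised to vehicle controls. Strain bears defined DNA repair mutations.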

Measured: growth inhibition

Cc1ccc(NC(=O)CC/C(CC(=O)c2ccc(F)cc2)=N\NC(=O)C(=O)NN)cc1C
inactive: [1] -11.3% | [2] -5.2% | [3] -9.55% | [4] -3.3% | [5] -1.7% | [6] -1.25%

CCN(CC)CC(=O)Nc1cc(Cl)ccc1OC
inactive: [1] -4% | [2] -19.8% | [3] -5.75% | [4] -35.3% | [5] 8.9% | [6] -6.25%

O=C(Cc1ccccc1)CC(CC(=O)Cc1ccccc1)c1ccccc1
inactive: [1] 31% | [2] -16.7% | [3] 6.6% | [4] 15.8% | [5] 3.7% | [6] -6.15%

CC1(c2ccccc2)C(=O)c2ccccc2-c2ccccc21 (stereo unspecified)
inactive: [1] 63.5% | [2] 48.4% | [3] 63.8% | [4] 3.45% | [5] 24.7% | [6] 24%

COC(=O)C(CCC1(C)OCCO1)C(C)=O (stereo unspecified)
inactive: [1] -10.4% | [2] -0.85% | [3] -9% | [4] 7.65% | [5] -1.55% | [6] -13%

COc1ccc(CCNCC(O)CSc2ccc(Cl)cc2)cc1OC (stereo unspecified)
active: [1] 74.8% | [3] 73%
inactive: [2] 20.4% | [4] 27.9% | [5] 22% | [6] 30.6%

Cc1cc2c(C)nn(Cc3ccccc3)c2c(C(N)=O)c1C
inactive: [1] 9.85% | [2] -6.65% | [3] -10% | [4] 35.6% | [5] -3.1% | [6] 51.4%

Clc1ccc(-c2cn3c(nc4ccccc43)c(-c3ccccc3)n2)cc1
inactive: [1] -7.65% | [2] 1.4% | [3] -10.1% | [4] 2.35% | [5] -22.5% | [6] -16%

Nc1ccccc1S(=O)(=O)Nc1c(N)nc(SCC(=O)O)[nH]c1=O
inactive: [1] -15.4% | [2] -21.9% | [3] -10% | [4] -4.2% | [5] -12.9% | [6] 0.65%

O=C(CC(=O)N1N=C(n2ccc3ccccc32)CC1c1ccccc1)Nc1ccc(Cl)cc1 (stereo unspecified)
inactive: [1] -25.3% | [2] -7.7% | [3] -16.8% | [4] 7.1% | [5] -4.35% | [6] -5%

OC(c1ccccc1)c1ccc(C(O)c2ccccc2)cc1 (stereo unspecified)
inactive: [1] -14.2% | [2] -19.1% | [3] -8.85% | [4] 33.3% | [5] 5.5% | [6] -8.75%

CC(=O)Nc1ccc(CCCc2ccc([N+](=O)[O-])cc2)cc1
inactive: [1] 3.15% | [2] 3.35% | [3] -10.9% | [4] -70.2% | [5] 1.6% | [6] 0%

N#CCc1nc(-c2cc3ccc(O)cc3oc2=O)cs1
inactive: [1] 19.1% | [2] 8.45% | [3] -25.9% | [4] 2.8% | [5] -12.4% | [6] -40.8%

CCOC(=O)c1nc2ccccc2nc1NCc1cc(OC)c(OC)c(OC)c1
inactive: [1] -14.9% | [2] -11.9% | [3] -10.8% | [4] 5.65% | [5] -7.9% | [6] -29.4%

CC(=O)Nc1ccc(S(=O)(=O)N/N=C(/C)c2ccccc2)cc1
inactive: [1] -8.8% | [2] -31.8% | [3] 1.05% | [4] 1.55% | [5] -23.4% | [6] -23.6%

CN(C)CC1(C)CC/C(=C\c2ccc3c(c2)OCO3)C1=O (stereo unspecified)
inactive: [1] 58.4% | [2] 30.4% | [3] 45% | [4] 51.9% | [5] 29.9% | [6] 56%

OCCNc1ncnc2c1ncn2C1OC(CO)C(O)C1O (stereo unspecified)
inactive: [1] 6.3% | [2] 5.25% | [3] -12.3% | [4] -23.9% | [5] -20% | [6] 22%

O=C(Oc1ccc(Cl)cc1)c1ccc([N+](=O)[O-])cc1
inactive: [1] 12.2% | [2] 26.1% | [3] 9.9% | [4] 2.7% | [5] 8.65% | [6] 0.2%

CCCCCCCOC(=O)CO
inactive: [1] 22.4% | [2] 6.65% | [3] 16.2% | [4] 16.9% | [5] 1.95% | [6] 19.4%

O=C(O)c1ccc(NCn2c(=S)sc3ccccc32)cc1
inactive: [1] 6.45% | [2] 3% | [3] 52% | [4] 26.9% | [5] 11.8% | [6] 11.1%

CC(CCCCCOC(=O)Nc1ccccc1)OC(=O)Nc1ccccc1 (stereo unspecified)
inactive: [1] 6.2% | [2] -12.3% | [3] -3.1% | [4] 0.75% | [5] 1.15% | [6] 2.6%

CCc1cc(C)cc(O)c1
inactive: [1] -42.9% and 38% | [2] -40% and 4.6% | [3] -65.2% and -1.55% | [4] 0.45% and 7.15% | [5] -56% and 27.4% | [6] -29.9% and 12%

CC(=O)NC1C(OCc2ccccc2)OC(CO)C(O)C1OC(C)C(=O)N[C@@H](C)C(=O)N[C@H](CCC(=O)OCCNc1c2ccccc2nc2cccc([N+](=O)[O-])c12)C(N)=O (stereo partly specified)
active: [1] 87.2% | [2] 90.8% | [3] 90.4% | [4] 90.5% | [5] 88.7% | [6] 86.8%

Cc1ncc(CO)c(CO)c1OCC(O)CN1CCN(c2ccc(F)cc2)CC1 (stereo unspecified)
inactive: [1] -15.8% | [2] -2.65% | [3] -8.25% | [4] -41.2% | [5] -6.9% | [6] -0.45%

c1ccc(-n2ncn[n+]2-c2ccccc2)cc1
inactive: [1] 6.55% | [2] 4.4% | [3] -0.3% | [4] 28.4% | [5] 32.8% | [6] 5.15%

COc1cccc(N2C(=O)C3c4[nH]c5ccc(C)cc5c4C4CCC(C)CC4C3C2=O)c1 (stereo unspecified)
inactive: [1] -10.7% | [2] -27.4% | [3] -29.1% | [4] -6.5% | [5] -23.1% | [6] -13.4%

CCN(CC)c1cc(C)c2cc(Cc3ccccc3)ccc2n1
inactive: [1] 35.2% | [2] 32.8% | [3] 23.9% | [4] 31.8% | [5] 65.1% | [6] 14.5%

CC(=O)c1ccc2c(c1)NC(=O)CC(C)N2 (stereo unspecified)
inactive: [1] 0.65% | [2] -1.25% | [3] 11.9% | [4] -25.6% | [5] 5.05% | [6] 0.3%

CCCC1([N+]2(C)CCCC2)CS(=O)C1CC (stereo unspecified)
inactive: [1] -3.8% | [2] 8.45% | [3] -3% | [4] -4.8% | [5] 5.8% | [6] -13.3%

O=C(/C=C\c1ccc(Cl)c(Cl)c1)/C=C/c1ccc(Cl)c(Cl)c1
inactive: [1] 25.5% | [2] 4.75% | [3] 26.4% | [4] 9.55% | [5] 39% | [6] 16.6%

COc1cccc(C2SCC(=O)N2c2ccc(-n3c(-c4ccccc4)nc4ccccc4c3=O)cc2)c1OC (stereo unspecified)
inactive: [1] 11.9% | [2] 26.4% | [3] 0.9% | [4] -9.7% | [5] 22.4% | [6] 26.9%

CC(=O)OC(C)(C)C#CC(C)(C)OC(C)=O
inactive: [1] -9.95% | [2] -24.4% | [3] -15.4% | [4] 3% | [5] -11.7% | [6] -19.3%

NC1=C(O)C(=O)C(c2ccc3c(c2)OCO3)O1 (stereo unspecified)
inactive: [1] -17.6% | [2] -5% | [3] -19.9% | [4] -30.2% | [5] 24.8% | [6] -5.2%

Cc1ccc(NC(=O)c2c(Br)c(Br)c(Br)c(Br)c2C(=O)O)cc1Cl
inactive: [1] -1.75% | [2] -5.5% | [3] -8.6% | [4] -22.4% | [5] 2.9% | [6] -9.25%

CC1=CCC(CC2CO2)C1(C)C (stereo unspecified)
inactive: [1] -27.6% | [2] -48.4% | [3] -17.2% | [4] -9.95% | [5] -35.2% | [6] -31.1%

CCO[C@@H]1OC(=O)[C@H]2C(c3ccccc3Cl)=NO[C@@H]12
inactive: [1] -33.1% | [2] -30.9% | [3] -13.2% | [4] -6.65% | [5] 14.2% | [6] 0.35%
